We go through 11 compounds from PubChem BioAssay (NCATS).

Records with an inconclusive call do not appear. Calls of active or inactive are those of the source. Calls come from the whole dose curve; as a rule, active = well fitted curve in the direction sought with a large enough effect; inconclusive = small, poorly fitted or top-dose-only effect, or another doubt; inactive = no such curve, though single readings can be large; an effect the other way counts as inactive or inconclusive.

Assay [1] can be described thus: BET inhibitor-based combinations targeting novel dependencies in MECOM-rearranged (r) AML: MV-4-11 cell line (AID 2202233). Note: nearly all actives have a fitted effect of over 45% in size. A digest of the protocol: (§1)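 Using pin-tool transfer, drugs were added in 11 doses to cells (500/well), incubated 48 hr, and assessed with CellTiter-Glo. Z-AUC is a mean-centring transformation applied separately to each screened line.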
Assay [2] can be described thus: BET inhibitor-based combinations targeting novel dependencies in MECOM-rearranged (r) AML: HNT-34 cell line (AID 2202234). Note: nearly all actives have a fitted effect of over 35% in size. A digest of the protocol: as §1
Assay [3] can be described thus: BET inhibitor-based combinations targeting novel dependencies in MECOM-rearranged (r) AML: OCI-AML3 cell line (AID 2202232). Note: nearly all actives have a fitted effect of over 35% in size. Particulars: Potency: OCI-AML3 viability. Summed up:
(§2)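 Viability of cells (500 per well) is scored by luminescent CellTiter-Glo at 48 hr post-dosing. Eleven-point titrations are normalized to DMSO and empty controls and reduced to AUC values.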

Assay [4] is described as follows: BET inhibitor-based combinations targeting novel dependencies in MECOM-rearranged (r) AML: UCSD-AML1 cell line (AID 2202235). Note: nearly all actives have a fitted effect of over 40% in size. A digest of the protocol:
as §1

The nature of assay [5]: BET inhibitor-based combinations targeting novel dependencies in MECOM-rearranged (r) AML: AML-191 cell line (AID 2202236; note: nearly all actives have a fitted effect of over 35% in size). Summed up: as §2
A short description of assay [6]: BET inhibitor-based combinations targeting novel dependencies in MECOM-rearranged (r) AML: AML-194 cell line (AID 2202237; note: nearly all actives have a fitted effect of over 40% in size). A digest of the protocol: as §2
Potency is the fitted concentration of half-maximal effect.

As for `COC(=O)C1=C(C)NC(c2ncc(F)cc2F)=N[C@H]1c1ccc(F)cc1Cl`, the values for the Potency in assay [1] and in assay [2] were 18.6 µM (active) and 16.6 µM (active), respectively.

Take `C/C(O)=C(\C#N)C(=O)Nc1ccc(C(F)(F)F)cc1`: the figures for the Potency in assay [3] and in assay [2] were 9.34 µM (active) and 14.8 µM (active), respectively. Also, the Potency result in assay [4] was “inactive”.

In the case of `Nc1ncnc(Nc2ccc(OCc3ccccc3)c(Cl)c2)c1/C=N/OCCN1CCOCC1`, the Potency entry in assay [3] is “inactive”. Besides, the Potency in assay [2] was 23.5 µM (active).

In the case of `C=CC(=O)N1CCC[C@H](n2c(=O)n(-c3ccc(Oc4ccccc4)cc3)c3c(N)ncnc32)C1`, the Potency entry in assay [3] and in assay [4] was “inactive” throughout. Moreover, the Potency in assay [2] was 16.6 µM (active).

In the case of `NC(=O)c1cccc2c(NC(CN3CCC3)c3ccc(Cl)c(C(F)(F)F)c3)ncnc12` (stereo not drawn), the Potency in assay [3] was 1.48 µM (active); in assay [5], 20.9 µM (active); in assay [6] it was 16.6 µM (active).

For the compound `CN[C@@H](C)C(=O)N[C@H](C(=O)N1CCC[C@H]1C(=O)Nc1snnc1-c1ccccc1)C1CCCCC1`, the Potency entry in assay [3] and in assay [2] was “inactive” in each case. The values for the Potency in assay [4] and in assay [6] were 1.86 µM (active) and 3.32 µM (active), respectively.

For `CC(C)n1cnc2c(NCCCCCCNC(=O)OC(C)(C)C)nc(NCCO)nc21`, the Potency in assay [1] is 16.6 µM (active).

Consider `CCCCOc1ccc(CC(=O)NO)cc1`, for which the figures for the Potency in assay [3] and in assay [2] were 13.2 µM (active) and 20.9 µM (active), respectively.

As to `C[C@H]1C[C@@H](n2c(Nc3ccc(OC(F)(F)F)cc3)nc3cc(CCC(=O)O)ccc32)CC(C)(C)C1`, the Potency in assay [1] is 20.9 µM (active).

Take `CNC(=O)[C@H]1O[C@@H](n2cnc3c(NCc4cccc(I)c4)nc(Cl)nc32)[C@H](O)[C@@H]1O`: the Potency entry in assay [3], in assay [4], in assay [5] and in assay [6] was “inactive” each time.

Turning to `CCNc1cc(NC2CCC(O)CC2)nc(Nc2ccc3c(ccn3Cc3ccccc3)c2)n1` (stereo not drawn), the Potency result in assay [3], in assay [2] and in assay [5] was “inactive” each time.
